Source: PubChem
12-hLO inh: inhibitors of human 12-lipoxygenase (ALOX12); Potency, µM (highest dose often 57.1 µM), inactives show at the top dose activity change, negative = inhibition, hits mostly inhibitors; 150,000 compounds, 0.12% hits; P18054; purified 12-hLO, xylenol orange hydroperoxide absorbance; also: potency is read from the fitted curve at half-maximal effect; nearly all actives have a fitted effect of over 55% in size
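Purified human 12hLO (150 nM final) was preincubated with compounds for 15 min at room temperature in 25 mM Hepes pH 7.0, 0.01% Triton X-100, then reacted with 40 uM arachidonic acid for 30 min. Hydroperoxide was detected with ferrous iron/xylenol orange.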
IMPase inh: cell-permeable inhibitors of inositol monophosphatase (IMPase); CHO-M1 cells, IP1 accumulation, HTRF TR-FRET ratio; inhibition (IP1 accumulation), % at 46.1 µM; 120,000 tested, under 10 active; AID 901; active = well fitted curve in the direction sought with a large enough effect in the signal ratio, not every such curve was filed as active; inconclusive = small, poorly fitted or top-dose-only effect, or a change in a side signal; inactive = no such curve, though single readings can be large or run the other way; the % refers to the signal ratio;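 also: cells stimulated with carbachol in lithium chloride buffer; plate controls were DMSO basal wells for no effect and reference inhibitor wells for full effect; higher means more IMPase inhibition seen as more IP1 and lower FRET ratio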
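The IP-One HTRF competitive assay in carbachol-stimulated CHO-M1 cells quantifies cellular IP1. Compounds spanned up to 46 uM final, and activity is expressed as AC50 from concentration-response fits of the ratio and donor data.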
IMPase Li inh: cell-permeable IMPase inhibitors with lithium potentiation; 210,000 compounds, 0.35% hits; CHO-M1 cells, IP1 TR-FRET (IP-One), carbachol + lithium; Potency, µM (doses to about 59.4 µM), inactives show at the top dose activity, negative = IMPase inhibition, usual class: inhibitors;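 also: IP1 builds up when IMPase is blocked and the TR-FRET signal falls; potency is read from the fitted curve at half-maximal effect; plate controls were basal vehicle for no effect and high inhibitor control for full effect; nearly all actives have a fitted effect of over 50% in size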
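CHO-M1, 2000 cells/well, 16–30 h culture; cpd + low Li+, 30 min 37C; lysis with d2-IP1/Eu-anti-IP1 Ab, 10 min RT; TR-FRET 665/620 ratio and 620 channel; AC50 via Hill.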
ALOX15B inhib: 15-hLO-2 (ALOX15B) enzyme inhibition. 110,000 compounds, 0.56% hits. purified 15hLO-2, xylenol orange hydroperoxide absorbance. Potency, µM (highest dose often 57.1 µM), for inactives: top-dose activity change, negative = inhibition, actives largely listed as inhibitors. O15296; also: potency is read from the fitted curve at half-maximal effect; nearly all actives have a fitted effect of over 60% in size
Target sequence (O15296 whole entry, looked up): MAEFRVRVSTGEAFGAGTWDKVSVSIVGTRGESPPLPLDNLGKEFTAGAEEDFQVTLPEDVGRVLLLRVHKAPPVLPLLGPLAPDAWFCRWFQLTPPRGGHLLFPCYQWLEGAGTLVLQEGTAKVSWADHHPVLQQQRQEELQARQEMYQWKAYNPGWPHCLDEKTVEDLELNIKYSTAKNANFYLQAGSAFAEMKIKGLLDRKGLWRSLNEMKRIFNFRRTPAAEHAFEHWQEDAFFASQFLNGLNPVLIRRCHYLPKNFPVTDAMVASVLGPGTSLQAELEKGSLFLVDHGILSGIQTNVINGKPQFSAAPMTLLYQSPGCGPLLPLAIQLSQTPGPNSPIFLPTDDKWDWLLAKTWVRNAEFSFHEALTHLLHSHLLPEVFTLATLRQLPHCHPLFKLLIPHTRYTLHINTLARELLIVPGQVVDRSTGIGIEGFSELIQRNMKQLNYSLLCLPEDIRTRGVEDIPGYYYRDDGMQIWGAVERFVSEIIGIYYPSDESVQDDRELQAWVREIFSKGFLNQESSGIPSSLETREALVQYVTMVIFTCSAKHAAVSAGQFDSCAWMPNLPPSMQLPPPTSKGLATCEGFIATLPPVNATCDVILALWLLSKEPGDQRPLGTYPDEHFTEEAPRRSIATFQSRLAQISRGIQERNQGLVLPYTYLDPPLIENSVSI
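Purified human 15hLO-2 (50 nM) preincubated 15 min with compound, then 45 uM arachidonic acid for 90 min at RT in 25 mM Hepes pH 7.5, 0.01% Triton X-100. Hydroperoxide detected by Fe-xylenol orange; 573/405 nm absorbance ratio.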
An asterisk follows results filed as active; u = inconclusive; x = no result shown; [ ] = dose if it differs, or a comment. This excerpt belongs to a sample that is enriched for hits. Unless noted, calls follow the shape of the dose curve; as a rule, active = well fitted curve in the direction sought with a large enough effect; inconclusive = small, poorly fitted or top-dose-only effect, or another doubt; inactive = no such curve, though single readings can be large; an effect the other way counts as inactive or inconclusive. Unless noted, % is scaled to controls: 0 for no effect and ±100 for the full control effect.

SMILES | 12-hLO inh | IMPase inh | IMPase Li inh | ALOX15B inhib
O=C(NCc1ccco1)c1ccc2c(=O)n(-c3ccccc3)c(=S)[nH]c2c1 | 3% | -27 | 13µM* | -27%
N#CCCn1c(=O)c(-c2ccc(Cl)cc2)nc2cnc(Oc3cccc(Cl)c3)nc21 | -4% | x | 11µM* | -11%
COc1cccc(Cn2c(=O)c(C)nc3cnc(OCc4ccccc4)nc32)c1 | -6% | x | 6% | -3%
Cn1c(=O)c(-c2ccc(F)cc2)nc2cnc(N3CCOCC3)nc21 | x | x | -10% | -4%
CCCOc1cccc(C2c3c(oc4ccc(F)cc4c3=O)C(=O)N2CCCN2CCOCC2)c1 (centres undefined) | x | -2 | x | x
COc1ccc(-c2cn3c(C)c(C(=O)Nc4cc(NC(C)=O)ccc4OC)sc3n2)cc1 | -2% | u | 4.5µM* | x
COC(=O)c1cc(Br)c(=O)n(-c2ccccn2)c1 | -5% | -22 | -11%[38.3 µM] | 7%
O=c1c2c([N+](=O)[O-])cc([N+](=O)[O-])cc2sn1-c1ccc(Br)cc1 | 3.2µM* | -1 | 4% | x
CCc1c(C)nc2ccc(Br)cc2c1Cl | 0% | -13 | 11µM* | 2%
Oc1c(Cl)cc(Cl)c(Cl)c1Cl | 0% | x | -16% | -6%
COc1ncc2nc(-c3ccc(F)cc3)c(=O)n(CCc3ccccc3)c2n1 | x | x | 14µM* | -3%
O=C1c2ccccc2C(=O)C1(O)O | u | x | 2% | 25µM*
C#CC(N)CCC(=O)O (centres undefined) | x | x | -7% | x
CCn1c(C)c(CCC(=O)O)c(=O)n2nc(-c3ccccc3OC)cc12 | 3% | u | 10µM* | -4%
CC(C)Nc1ncnc2ccc(Br)cc12 | -5% | x | -10% | x
O=C(Nc1cccc(F)c1)c1ccc2c(c1)OCO2 | 4% | 7 | 3%[38.3 µM] | 11%[2.29 µM]
N#Cc1c(N)nc(SCC(=O)C23CC4CC(CC(C4)C2)C3)c(C#N)c1-c1ccc(Cl)cc1 | 2% | -6 | 3.5µM* | -7%
O=C(Nc1ccsc1C(=O)NC1CCCCC1)c1ccc(F)cc1 | 1% | -11 | 28µM* | x
CCOC(=O)CSc1nc2cc(OCC)ccc2cc1C#N | -3% | 7 | u | -8%
N#Cc1ccc(Oc2ccc(-c3cnc4ccccc4n3)cc2)cc1C#N | -4% | 3 | 2.8µM* | x
Cc1ccc(S(=O)(=O)Nc2ccccc2C=O)cc1 | 3%[11.4 µM] | x | 4% | -1%[11.4 µM]
CNc1ccc(O)cc1 | 7% | x | 49% | -15%
CCN(CC)[C@@H](C)CN1c2ccccc2Sc2ccccc21 | u | 14[20.6 µM] | 18% | 13µM*
Cc1ccc(-n2c(N)c(C#N)c(-c3ccc(Cl)cc3)c(C#N)c2=O)cc1 | -6% | u | 28µM* | 0%
C=CCn1c(=NC(=O)c2sc3ccccc3c2Cl)sc2cc(S(N)(=O)=O)ccc21 | -3% | x | 10µM* | x
SMILES | 12-hLO inh | IMPase inh | IMPase Li inh | ALOX15B inhib
COc1ccc(CC(=O)Nc2cccc(-c3nnc(-c4ccccc4)o3)c2)cc1OC | -6% | 16 | 42%[38.3 µM] | -5%
COc1ncc2nc(-c3ccccc3)c(=O)n(C3CC3)c2n1 | x | x | -4% | 0%
CCOc1ccc(OCC)c(NC(=O)c2[nH]c(C)c(C(C)=O)c2C)c1 | 5% | -16 | 7.1µM* | 0%
CCCn1c(NC(=O)c2ccc(Br)cc2)nc2ccccc21 | 3% | u | 28µM* | 6%
CCn1c(=O)cc(SCC(=O)NCc2ccc(C)cc2)c2ccccc21 | 3% | -20 | -10%[38.3 µM] | -5%
Cc1ccc(NC(=S)NC(=O)c2ccc(-c3ccc(Cl)cc3)o2)c(O)c1 | -5% | 10 | 19% | x
O=C1CC(Sc2nnc(-c3ccccc3)o2)C(=O)N1c1ccccc1 (centres undefined) | -1% | u | u | -15%
CCOC(=O)Cn1c(=NC(=O)CN2C(=O)CCC2=O)sc2cc(S(N)(=O)=O)ccc21 | -1% | x | -6% | x
COc1ncc2ncc(=O)n(CCc3ccccc3)c2n1 | x | x | -8% | -12%
CNC(=O)NC(=O)CSc1nc(-c2cccs2)c(C#N)c(=O)[nH]1 | x | x | 5µM* | x
Cc1cc(-c2ccc(N=Nc3cc(S(=O)(=O)O)c4ccccc4c3N)c(C)c2)ccc1N=Nc1cc(S(=O)(=O)O)c2ccccc2c1N | u | x | -2% | 3.2µM*
C=C(C(=O)OCC)C(=O)c1ccccc1 | x | x | 8% | x
COc1ccc(OC)c(C2CC(=O)N3CN(c4ccc(C)c(Cl)c4)CSC3=C2C#N)c1 (centres undefined) | -7% | -11 | 12%[38.3 µM] | u
CCc1cc(-c2n[nH]c(=S)n2C(C)c2ccccc2)cs1 (centres undefined) | 16µM* | 0 | 30%[38.3 µM] | -17%
OCc1ccccc1O[C@H]1OC(CO)C(O)C(O)C1O (some centres undefined) | 0% | x | 7% | 3%
COCCn1c(=NC(=O)c2cc(-c3cccs3)nc3ccccc23)sc2cc(S(N)(=O)=O)ccc21 | -5% | x | -8% | x
CCOC(=O)c1cc(-c2ccccc2)sc1NC(=O)COC(=O)c1ccc(Cl)c(S(N)(=O)=O)c1 | x | x | 13µM* | x
COc1ccccc1OCC(=O)Nc1cccc(-c2nnc(-c3ccco3)o2)c1 | x | x | 12% | x
COCCCN1C(=O)C(=O)/C(=C(/O)c2ccc(OC)cc2C)C1c1cccnc1 (centres undefined) | -10% | -16 | u | -6%
N=C1CCC[C@@H]1C(=S)SCCC(N)=O | 2%[11.4 µM] | x | -7% | -10%[11.4 µM]
CCOC(=O)c1cnc2c(ccc3ccccc32)c1Nc1cccc(Cl)c1 | x | -1 | x | x
O=C(c1cc2c(s1)-c1ccccc1OC2)N1CCN(c2ccccc2)CC1 | -11% | u | 7.9µM* | -7%
